Experimental data reported in PubChem BioAssay (NCATS).
Records with an inconclusive call do not appear. Active and inactive are the calls of the source. Unless noted, calls come from the whole dose curve; as a rule, active = well fitted curve in the direction sought with a large enough effect; inconclusive = small, poorly fitted or top-dose-only effect, or another doubt; inactive = no such curve, though single readings can be large; an effect the other way counts as inactive or inconclusive.

Key:
[1] = qHTS for Inhibitors of Plasmodium falciparum (DD2) proliferation (AID 504314);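 note: parasite DNA measured by SYBR Green fluorescence after red cell lysis; plate controls were DMSO vehicle for no effect and artemisinin wells for full effect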
Outline: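 SYBR Green growth assay: 72 h compound exposure of infected red cells (2.5% hematocrit, 0.3% parasitemia), then lysis and overnight dye staining, fluorescence 485/535 nm. Values scaled between DMSO and 0.29 uM artemisinin controls.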

[2] = qHTS for Inhibitors of Plasmodium falciparum (7G8) proliferation (AID 504316);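 note: series mostly up to about 6.7 µM; 0% = DMSO vehicle and -100% = 0.29 µM artemisinin full kill; nearly all actives have a fitted effect of over 65% in size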
Outline: (§1)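 Parasite growth measured as SYBR Green DNA fluorescence (ex 485, em 535 nm) after overnight lysis following 72 h culture at 37 °C, 0.3% parasitemia, 2.5% hematocrit. Values normalized against DMSO and 0.29 uM artemisinin controls, with plate-stack correction.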

[3] = qHTS for Inhibitors of Plasmodium falciparum (HB3) proliferation (AID 504318);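 note: 0% = DMSO vehicle and -100% = artemisinin control; nearly all actives have a fitted effect of over 60% in size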
Outline: as §1

[4] = qHTS for Inhibitors of Plasmodium falciparum (CP250) proliferation (AID 504320);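 note: plate controls were DMSO vehicle for no effect and 0.29 µM artemisinin control for full effect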
Outline: as §1

[5] = target: Atrial natriuretic peptide receptor 1 (Homo sapiens) (UniProt P16066); experiment: Natriuretic polypeptide receptor (hNpr1) antagonism - Pilot CMLD screen (AID 1347052; calls by dose curve;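 note: HEK293 cells with hNpr1 stimulated by hNppA peptide at 0.1 nM; cGMP level read as GloSensor luciferase luminescence after agonist stimulation; series mostly up to about 9.2 µM; % is set by controls: 0 for no effect and ±100 for the full control effect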)
Atrial natriuretic peptide receptor 1 (Homo sapiens), sequence (P16066 whole entry, looked up): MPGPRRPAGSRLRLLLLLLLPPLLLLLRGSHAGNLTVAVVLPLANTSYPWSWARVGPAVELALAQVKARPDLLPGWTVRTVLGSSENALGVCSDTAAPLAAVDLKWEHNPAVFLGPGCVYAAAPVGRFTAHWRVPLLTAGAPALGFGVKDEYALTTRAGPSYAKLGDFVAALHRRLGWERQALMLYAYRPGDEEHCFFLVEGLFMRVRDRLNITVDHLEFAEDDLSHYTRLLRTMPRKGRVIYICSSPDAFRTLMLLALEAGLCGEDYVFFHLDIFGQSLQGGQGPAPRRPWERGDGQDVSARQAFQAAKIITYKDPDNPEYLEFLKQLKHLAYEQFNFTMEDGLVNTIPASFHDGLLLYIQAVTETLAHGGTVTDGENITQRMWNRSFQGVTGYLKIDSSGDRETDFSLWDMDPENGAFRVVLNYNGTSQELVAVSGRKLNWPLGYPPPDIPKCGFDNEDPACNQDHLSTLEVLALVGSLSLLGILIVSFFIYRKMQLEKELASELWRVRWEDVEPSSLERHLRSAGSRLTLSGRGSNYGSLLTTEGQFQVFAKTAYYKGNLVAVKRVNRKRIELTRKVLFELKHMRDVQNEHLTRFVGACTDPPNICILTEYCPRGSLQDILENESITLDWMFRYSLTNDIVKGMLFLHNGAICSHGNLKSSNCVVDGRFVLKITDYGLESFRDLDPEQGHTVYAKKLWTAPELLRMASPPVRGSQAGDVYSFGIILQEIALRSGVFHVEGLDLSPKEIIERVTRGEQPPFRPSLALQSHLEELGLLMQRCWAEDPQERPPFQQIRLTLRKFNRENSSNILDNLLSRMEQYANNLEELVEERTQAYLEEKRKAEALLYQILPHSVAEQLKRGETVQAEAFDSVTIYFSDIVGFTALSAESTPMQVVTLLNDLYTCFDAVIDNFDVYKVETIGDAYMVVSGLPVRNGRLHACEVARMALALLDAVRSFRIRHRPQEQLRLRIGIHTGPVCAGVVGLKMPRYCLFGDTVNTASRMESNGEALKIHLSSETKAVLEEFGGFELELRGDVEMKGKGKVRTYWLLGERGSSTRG

[6] = target: Cytochrome P450 2C9 (Homo sapiens) (UniProt P11712); experiment: qHTS Assay for Inhibitors and Substrates of Cytochrome P450 2C9 (AID 883); note: % is set by controls: 0 for no effect and ±100 for the full control effect; nearly all actives have a fitted effect of over 60% in size
Cytochrome P450 2C9 (Homo sapiens), sequence (P11712 whole entry, looked up): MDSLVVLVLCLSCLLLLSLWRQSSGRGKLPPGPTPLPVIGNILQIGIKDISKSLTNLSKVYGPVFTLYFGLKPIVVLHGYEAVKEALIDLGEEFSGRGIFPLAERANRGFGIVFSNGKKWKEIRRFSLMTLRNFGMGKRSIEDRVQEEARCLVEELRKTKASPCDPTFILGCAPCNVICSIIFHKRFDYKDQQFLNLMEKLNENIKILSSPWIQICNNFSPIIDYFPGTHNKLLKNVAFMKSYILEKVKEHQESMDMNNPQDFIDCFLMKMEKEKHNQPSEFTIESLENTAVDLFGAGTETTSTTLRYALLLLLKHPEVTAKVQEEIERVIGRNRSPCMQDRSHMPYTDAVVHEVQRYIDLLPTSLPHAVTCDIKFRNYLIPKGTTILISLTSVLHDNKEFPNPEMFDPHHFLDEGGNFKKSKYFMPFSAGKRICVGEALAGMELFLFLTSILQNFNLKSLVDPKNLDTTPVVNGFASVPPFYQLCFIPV
Outline: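 Human CYP2C9 (10nM) hydroxylated Luciferin-H (100uM, at its KM) to luciferin in 25mM KPO4. Compound was preincubated 10 min at 37C, then NADPH regeneration started a 60 min reaction at 37C. Luminescence was read after detection reagent, normalized to 57uM sulphaphenazole.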

[7] = target: Cytochrome P450 3A4 (Homo sapiens) (UniProt P08684); experiment: qHTS Assay for Inhibitors and Substrates of Cytochrome P450 3A4 (AID 884); note: series mostly up to about 57 µM; % is set by controls: 0 for no effect and ±100 for the full control effect; nearly all actives have a fitted effect of over 50% in size
Cytochrome P450 3A4 (Homo sapiens), sequence (P08684 whole entry, looked up): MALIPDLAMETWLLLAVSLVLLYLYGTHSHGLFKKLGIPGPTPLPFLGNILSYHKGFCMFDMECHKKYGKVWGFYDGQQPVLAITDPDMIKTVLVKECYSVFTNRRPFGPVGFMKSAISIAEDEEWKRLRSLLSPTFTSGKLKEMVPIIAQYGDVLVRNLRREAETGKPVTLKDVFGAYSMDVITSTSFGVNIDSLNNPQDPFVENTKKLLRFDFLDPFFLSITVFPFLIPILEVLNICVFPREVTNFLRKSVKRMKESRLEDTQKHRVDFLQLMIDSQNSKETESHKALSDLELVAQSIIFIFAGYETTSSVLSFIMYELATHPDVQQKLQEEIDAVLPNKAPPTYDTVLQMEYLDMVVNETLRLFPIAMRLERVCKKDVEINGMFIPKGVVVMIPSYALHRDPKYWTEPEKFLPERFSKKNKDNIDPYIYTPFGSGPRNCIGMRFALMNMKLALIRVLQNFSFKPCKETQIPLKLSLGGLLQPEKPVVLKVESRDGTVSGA
Outline: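 Luminescent readout of luciferin produced by CYP3A4 (20 nM) dealkylation of Luciferin-PPXE, 25 uM (its KM). NADPH-driven reaction ran 60 min at RT after 10 min compound preincubation; data scaled to 57 uM ketoconazole as 100% inhibition.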

[8] = target: Cytochrome P450 2D6 (Homo sapiens) (UniProt P10635); experiment: qHTS Assay for Inhibitors and Substrates of Cytochrome P450 2D6 (AID 891);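 note: luciferin methyl ether substrate demethylated by CYP2D6 with NADPH regeneration; % is set by controls: 0 for no effect and ±100 for the full control effect; nearly all actives have a fitted effect of over 60% in size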
Cytochrome P450 2D6 (Homo sapiens), sequence (P10635 whole entry, looked up): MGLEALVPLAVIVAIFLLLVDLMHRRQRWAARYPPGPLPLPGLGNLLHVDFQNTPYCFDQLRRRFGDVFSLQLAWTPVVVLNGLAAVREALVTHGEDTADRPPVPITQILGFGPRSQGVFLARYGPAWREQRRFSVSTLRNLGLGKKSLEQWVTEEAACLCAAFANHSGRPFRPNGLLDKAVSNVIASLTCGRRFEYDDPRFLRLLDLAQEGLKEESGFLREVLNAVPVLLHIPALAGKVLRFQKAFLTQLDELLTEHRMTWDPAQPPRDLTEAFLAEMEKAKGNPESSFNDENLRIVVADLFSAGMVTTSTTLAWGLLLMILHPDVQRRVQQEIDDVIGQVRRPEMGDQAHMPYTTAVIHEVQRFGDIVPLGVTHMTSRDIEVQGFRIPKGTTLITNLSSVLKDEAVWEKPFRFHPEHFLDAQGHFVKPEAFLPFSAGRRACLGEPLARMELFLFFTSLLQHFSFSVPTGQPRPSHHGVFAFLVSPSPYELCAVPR
Outline: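 Luminescent read-out of luciferin formed by 5 nM human CYP2D6 demethylating 30 uM Luciferin-ME EGE (Km level) over 60 min at room temperature after NADPH regeneration addition. Data normalized to full inhibition by 1.43 uM quinidine.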

[9] = target: Cytochrome P450 2C19 (Homo sapiens) (UniProt P33261); experiment: qHTS Assay for Inhibitors and Substrates of Cytochrome P450 2C19 (AID 899); note: % is set by controls: 0 for no effect and ±100 for the full control effect; nearly all actives have a fitted effect of over 60% in size
Cytochrome P450 2C19 (Homo sapiens), sequence (P33261 whole entry, looked up): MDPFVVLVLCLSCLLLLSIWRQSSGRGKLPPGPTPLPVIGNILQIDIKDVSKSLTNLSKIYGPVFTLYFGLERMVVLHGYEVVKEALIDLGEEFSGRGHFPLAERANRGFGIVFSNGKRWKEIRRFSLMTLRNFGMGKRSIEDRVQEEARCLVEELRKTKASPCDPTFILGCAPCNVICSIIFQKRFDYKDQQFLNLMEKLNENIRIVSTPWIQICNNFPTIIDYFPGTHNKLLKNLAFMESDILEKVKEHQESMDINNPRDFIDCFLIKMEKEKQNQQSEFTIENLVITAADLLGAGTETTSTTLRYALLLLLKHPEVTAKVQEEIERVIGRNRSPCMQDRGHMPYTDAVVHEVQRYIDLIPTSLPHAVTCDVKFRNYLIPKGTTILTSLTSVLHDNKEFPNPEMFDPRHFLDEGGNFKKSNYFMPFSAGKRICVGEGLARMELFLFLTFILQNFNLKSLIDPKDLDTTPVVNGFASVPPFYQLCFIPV
Outline: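 Human CYP2C19 (5nM) with Luciferin-H EGE at 10uM (its KM) in 50mM KPO4 was preincubated with compound for 10 min at 37C. NADPH regeneration started a 60 min 37C reaction. Luciferin was read by luminescence, normalized to 57uM ketoconazole.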

COC(=O)N[C@@H](C=Cc1ccccc1)[C@@H](C)[N+](=O)[O-]
inactive: Potency [1] | Potency [2] | Potency [3] | Potency [4] | Potency [5]

COCCN1C(=O)NC(c2cccc(C(F)(F)F)c2)C(C(=O)OC)=C1C (configuration not stated)
inactive: Potency [1] | Potency [2] | Potency [3] | Potency [4] | Potency [5]

COC(=O)NC(c1ccccc1)C1(C(=O)OC)C(=O)Cc2ccccc21 (configuration not stated)
inactive: Potency [1] | Potency [2] | Potency [3] | Potency [4] | Potency [5]

C=CCOC(=O)C(C(C)=O)[C@@H](NC(=O)OC)c1ccco1 (some centres not stated)
inactive: Potency [1] | Potency [2] | Potency [3] | Potency [4] | Potency [5]

CCOC(=O)CN1C(=O)NC(c2cccc(F)c2)C(C(C)=O)=C1C (configuration not stated)
inactive: Potency [1] | Potency [2] | Potency [3] | Potency [4] | Potency [5]

Cc1cccc(C)c1Nc1oc(-c2ccccc2)nc1-c1cccc2ccccc12
inactive: Potency [1] | Potency [3] | Potency [4] | Potency [5]

C=C(COC)C1=CCC(C(=O)OC)(C(=O)OC)[C@@H](C[N+](=O)[O-])c2ccccc21
inactive: Potency [1] | Potency [3] | Potency [4] | Potency [5]

COC1(C#C[C@@H]2C=C[C@H](OC(C)=O)[C@@H](COC(C)=O)O2)CCCCC1
inactive: Potency [1] | Potency [2] | Potency [4] | Potency [5]

C=CC[C@@]1(c2ccc(Br)cc2OC)Oc2ccccc2-c2nccnc21
inactive: Potency [1] | Potency [2] | Potency [4] | Potency [5]

CCN1C(=NCCc2ccc(Br)cc2)N[C@@H](c2ccccc2)[C@H](C(=O)OC)[C@H]1C
inactive: Potency [1] | Potency [2] | Potency [3] | Potency [4] | Potency [5]

COc1ccc(COC(=O)NN=C2C[C@@H](O)[C@@H](O)[C@@H]3[C@H]4C(=O)N(c5cccc(Oc6ccccc6)c5)C(=O)[C@@H]4CC[C@H]23)cc1
inactive: Potency [1] | Potency [2] | Potency [4] | Potency [5]

COc1ccc2c(c1)[C@@H](NC(=O)C(F)(F)F)[C@@H]1CCCC[C@]21c1ccccc1
inactive: Potency [1] | Potency [2] | Potency [4] | Potency [5]

CC(Nc1oc(-c2ccccc2)nc1C(C)(C)C)c1ccccc1 (configuration not stated)
inactive: Potency [1] | Potency [2] | Potency [4] | Potency [5]

CCN1C(=O)N(C)C(c2ccccc2)C(C(C)=O)=C1C (configuration not stated)
inactive: Potency [1] | Potency [2] | Potency [3] | Potency [4] | Potency [5]

CCN1C(=O)N(S(=O)(=O)C(F)(F)F)C(c2ccccc2)C(C(=O)OC)=C1C (configuration not stated)
inactive: Potency [1] | Potency [2] | Potency [4] | Potency [5]

CC(CCC(=O)OC[C@H]1O[C@H](C#Cc2ccccc2)C=C[C@H]1Oc1ccc(C)cc1)=NOC[C@@H](O)COCc1ccco1
inactive: Potency [1] | Potency [2] | Potency [3] | Potency [4] | Potency [5]

Cn1c(-c2ccccc2)c(O)c(=O)c2ccccc21
inactive: activity change, negative = inhibition [6] -1.19% [at 11.4 µM] | activity change, negative = inhibition [7] -14.6% [at 11.4 µM] | activity change, negative = inhibition [8] 4.63% [at 11.4 µM] | activity, negative = inhibition [9] 50% [at 11.4 µM] | Potency [1] | Potency [2] | Potency [3] | Potency [4] | Potency [5]

CC1(OC(=O)C2CCCC2)C(=O)C=C2C=C3CCCCN3C=C2C1=O (configuration not stated)
inactive: activity, negative = inhibition [1] 1.6% [at 1.12 µM] | Potency [2] | Potency [4] | Potency [5]

O=C1CCCC=C1C(O)CCOCc1ccccc1 (configuration not stated)
inactive: Potency [1] | Potency [3] | Potency [4] | Potency [5]

CC(=O)OC[C@H]1O[C@H](CC=NO[C@H](C)c2cn([C@@H]3COC[C@@H]3O)nn2)C=C[C@@H]1OC(C)=O
inactive: Potency [1] | Potency [2] | Potency [4] | Potency [5]

CC=CC1=CC2=CC(=O)C(C)(OC(=O)c3c(C)cc(O)cc3O)C(=O)C2=CO1 (configuration not stated)
inactive: Potency [1] | Potency [2] | Potency [4] | Potency [5]

CC(=O)OC[C@H]1O[C@@H](ON=C(C)CCC(=O)OC[C@H]2O[C@H](C#Cc3ccccc3)C=C[C@H]2Oc2ccc(C)cc2)[C@H](OC(C)=O)[C@@H](OC(C)=O)[C@H]1OC(C)=O
inactive: Potency [1] | Potency [3] | Potency [4] | Potency [5]

COC(=O)N[C@H](CC(C)=O)c1ccccc1
inactive: Potency [1] | Potency [2] | Potency [4] | Potency [5]

COC(=O)C1=C(C)N(Cc2ccccc2)C(=S)NC1c1ccccc1 (configuration not stated)
inactive: Potency [1] | Potency [2] | Potency [4] | Potency [5]

C=CCCCN1C(=O)NC(c2ccccc2)C(C(=O)OC)=C1C (configuration not stated)
inactive: Potency [1] | Potency [2] | Potency [3] | Potency [4] | Potency [5]

COC(=O)[C@@]1(C=C2c3ccc(F)cc3[C@@H](OC)[C@@H]2C)[C@@H]2C=CC[C@@H]21
inactive: Potency [1] | Potency [2] | Potency [4] | Potency [5]

C[C@@H]1C[C@H]2[C@@H](C)C(=O)N3[C@@H](C[C@@H](C)[C@@H]3c3ccccc3)[C@@H](C)C(=O)N2[C@H]1c1ccccc1
inactive: Potency [1] | Potency [3] | Potency [4] | Potency [5]
